# High-throughput results (PubChem)
# This is a sample that favours compounds with a hit; in the whole collection about 3.7% have one here.
# MLL AF4-AF9 inh: blocks AF4 peptide binding to human AF9. P42568. inhibition, % at 10 µM. actives 0.47% (n = 350,000). AlphaScreen, biotin-AF4 peptide binding to FLAG-AF9;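 active means every replicate reaching a set inhibition limit, whatever the replicate mean, cut at about 25% in these data; inconclusive means mean inhibition reaches that limit but some replicates miss it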;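 further: 0% = plate neutral control median and 100% = total signal loss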
# Target sequence (P42568 whole entry, looked up): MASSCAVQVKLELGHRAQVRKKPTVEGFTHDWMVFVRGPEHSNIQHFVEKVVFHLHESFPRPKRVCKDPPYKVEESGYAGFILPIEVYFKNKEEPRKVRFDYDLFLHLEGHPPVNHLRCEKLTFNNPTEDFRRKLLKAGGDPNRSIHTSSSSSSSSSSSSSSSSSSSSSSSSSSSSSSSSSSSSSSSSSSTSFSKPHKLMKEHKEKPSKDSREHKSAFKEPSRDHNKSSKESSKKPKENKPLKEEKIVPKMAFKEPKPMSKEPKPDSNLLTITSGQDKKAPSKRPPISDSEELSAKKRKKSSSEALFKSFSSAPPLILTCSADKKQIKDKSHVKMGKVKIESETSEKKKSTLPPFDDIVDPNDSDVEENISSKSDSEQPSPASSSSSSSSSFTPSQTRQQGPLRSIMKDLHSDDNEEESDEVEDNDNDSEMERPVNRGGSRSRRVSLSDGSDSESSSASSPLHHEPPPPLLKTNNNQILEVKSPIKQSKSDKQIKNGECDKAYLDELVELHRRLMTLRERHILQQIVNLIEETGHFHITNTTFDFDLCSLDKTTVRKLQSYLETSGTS
# Wnt act: activates Wnt/beta-catenin signaling in a reporter cell assay; activator, plate reader; actives 1.2% (n = 300,000); activation, % at 9.35 µM; in the data active means activation above about 30%, passing the limit was not always enough; inconclusive means no clear call, values can overlap the other calls;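 further: 0% = neutral control wells and 100% = positive control wells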
# rRNA inh HTS: selective bacterial rRNA inhibition in E. coli | E. coli WT GFP vs humanized-ribosome RFP mutants, fluorescence, 24 h; hits give low values; DMSO median 0, no signal -100 | GFP signal change (wild-type ribosome), % (no concentration beside the values) | actives 1.6% (n = 350,000) | AID 720706;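 active means significant combined selectivity score with lowered wild-type GFP, culture density cut under 30%, mutant RFP and density less affected; inactive means any of these conditions unmet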
# esBAF inh: blocks esBAF chromatin remodeling in mouse ES cells; reporter increase, % at 12.5 µM; AID 602393; Bmi1-luciferase knock-in reporter, 24 h; 100% = twice the neutral-well signal; actives 2% (n = 350,000); in the data active means activation above about 40%; inconclusive means no clear call, values can overlap the other calls;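 further: 0% = median of the plate's neutral control wells and 100% = double that signal; a rise in the Bmi1 reporter signal indicates esBAF inhibition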
# MITF TRPM1 HTS: increases MITF-driven TRPM1 promoter luciferase signal; SK-MEL-5 TRPM1-promoter luciferase, 24 h; % of positive control, neutral wells = 0; activation, % at 12.5 µM; actives 0.75% (n = 300,000); AID 588334;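 active means mean activation of at least 80% with every replicate also reaching 80%; inconclusive means mean reaches 80% but some replicate falls short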;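 further: 0% = neutral control wells and 100% = parthenolide positive control wells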
# Numbers without * were called inactive; ? = inconclusive; . = not tested or not shown.
SMILES,MLL AF4-AF9 inh,Wnt act,rRNA inh HTS,esBAF inh,MITF TRPM1 HTS
CCN1CCN(c2nnc(-c3ccccc3)c3ccccc23)CC1,0,0,9,-8,-3
O=C(c1cccc(S(=O)(=O)NCc2ccccc2)c1)N1CCN(c2ccc(F)cc2)CC1,26*,-2,-18,7,-2
CN1CCN(c2cc(N3CCN(C(=O)c4ccco4)CC3)c3c4c(onc24)-c2ccccc2C3=O)CC1,.,.,.,-39,-5
CCCC(=O)N1CCN(c2nc3ccccc3s2)CC1,0,0,-4,-4,96*
C(=N\NCc1ccccc1)/c1ccc2ncccc2c1,.,31*,-8,.,.
CC1CCN(C(=O)c2cc(-c3ccco3)on2)CC1,-12,24,7,30,55
CCC(=O)N(C)C[C@H]1Oc2ncc(-c3ccccc3F)cc2C(=O)N([C@@H](C)CO)C[C@@H]1C,-4,.,-3,-2,.
C=CCn1c(CC(=O)OC)csc1=Nc1ccc(C(C)=O)cc1,-12,-1,-5,55*,52
COc1ccc(C(=O)Nc2nccs2)cc1OC,.,.,.,?,24
Cc1ccc2c(CN3CCC(C)CC3)cc(=O)oc2c1C,-3,4,-13,?,93*
CCOC(=O)[C@H]1[C@H]2COc3ccc(Cl)cc3[C@@H]2N2C(=O)c3cc(OC)ccc3NC(=O)[C@@]12C,0,-3,8,1,15
COC(=O)/C(=C/Nc1cccc2ccccc12)[N+](=O)[O-],8,8,-21*,.,3
O=C(COc1cc(O)c2c(=O)cc(-c3ccccc3)oc2c1)c1ccccc1,.,.,.,27,25
CCc1cc(-c2ccc3c(c2)COc2c4ccccc4nn2-3)on1,.,20,.,3,73
C(=N\N1CCN(Cc2ccccc2)CC1)/c1ccc(-c2ccccc2)cc1,-4,-5,5,.,5
CC(C)(C)NC(=O)NC(=O)COc1ccccc1C#N,.,40*,.,40,121*
CCc1ccc(NC(=O)c2onc(C)c2Cl)cc1,-15,23,-11,54*,43
COC(=O)CSc1nnc(-c2ccc(OC)c(OC)c2)o1,0,2,18,.,9
COc1ccc2[nH]cc(C(=O)CCl)c2c1,-11,1,2,-7,-91
CCC(C)N1CCC2(CC1)N=c1c(c3c4c5c(C)c(O)c3c(O)c1=NC(=O)C(C)=CC=C[C@H](C)[C@H](O)[C@@H](C)[C@@H](O)[C@@H](C)[C@H](OC(C)=O)[C@H](C)[C@@H](OC)C=CO[C@@](C)(O5)C4=O)N2 (stereo partly drawn),27*,1,.,-4,-1
O=C(c1ccc(Br)cc1)c1cn[nH]c1-c1ccccc1O,1,3,0,10,11
Cc1cc(C)n(-c2ccc(C(=O)OCC(=O)c3c(N)n(C)c(=O)n(C)c3=O)cc2)n1,.,-1,.,-8,.
O=C(Nc1nc2ccccc2s1)NC1CCCCC1,0,42*,-9,.,86*
COC(=O)C(=Cc1ccc(OCc2ccc([N+](=O)[O-])cc2)c(OC)c1)C(=O)OC,.,.,.,74*,-31
CCCCCCOC(=O)C1=C(C)NC(=O)NC1c1ccc(O)cc1 (stereo not drawn),.,-1,.,-2,-2
SMILES,MLL AF4-AF9 inh,Wnt act,rRNA inh HTS,esBAF inh,MITF TRPM1 HTS
CC(=O)c1ccc(-n2c(CCC(=O)O)ccc2-c2cccs2)cc1,2,9,4,33,0
c1ccc2c(-c3nc(-c4ccncc4)no3)cccc2c1,.,.,.,46*,51
O=S(=O)(N[C@@H]1CC[C@H](CCn2cc(-c3cccc(F)c3)nn2)O[C@H]1CO)c1ccc(Cl)cc1,1,.,-4,8,.
COc1ccc(S(=O)(=O)N2CCCc3nc(C)c(C)cc32)cc1,0,0,-15*,.,.
CN(C)C(=O)c1cccc(-c2ccc([C@H]3[C@@H](CO)N4C(=O)CN(C(=O)C5CCCC5)C[C@@H]34)cc2)c1,4,.,3,.,.
Cn1c(-c2ccccc2)c(/C=N/NC(=O)c2ccc(O)cc2)c2ccccc21,-1,29,-21,63*,1
CCn1c(SCC(=O)Nc2nc(-c3ccc(C)cc3)cs2)nnc1-c1ccccc1,.,.,.,10,.
COc1cccc(/C=N/Nc2c(Cl)cncc2Cl)c1O,4,12,-4,?,113*
CC1(C)CC(=O)/C(=N/Nc2ccc(Cl)cc2)CO1,-3,52*,1,55*,69
Cn1nc(-c2ccccc2)c(CSc2ccccc2)c1Cl,.,.,.,-8,17
Cc1cc(Oc2ccccc2)nc(-c2ccccc2O)n1,.,1,.,8,13
CC(=O)c1ccc(OCc2cc(C(=O)NCCn3nc(C)cc3C)no2)cc1,-2,-1,2,44*,39
Cc1ccc2c(C)c(C(=O)N(Cc3ccc(N(C)C)cc3)C3CCS(=O)(=O)C3)oc2c1 (stereo not drawn),38*,-10,2,-18,5
